CHX counter = affects cycloheximide protein synthesis inhibition readout, counter-screen; cell reporter, cycloheximide protein synthesis inhibition counterscreen; max response, %; 12% of 300,000 active; AID 2314; in the data active = max response mostly above about 13%, no sharp cut-off; inactive = mostly below about 14%; note: read at 38.3 µM for the half of the compounds with a filed dose; 0% is about no effect
Marburg entry inh = Marburg virus entry inhibition; Marburg virus pseudotyped entry inhibition, cell reporter; AID 540276; 1.8% of 300,000 active; Potency, µM (top dose mostly 37.8 µM), for the others: top-dose activity change, negative = inhibition, hits mostly inhibitors; calls by dose curve; tested in HEK293 cells; note: potency is the fitted concentration of half-maximal effect; % is set by controls: 0 for no effect and ±100 for the full control effect
Shiga toxin inh = Shiga toxin inhibition; AID 2315; inhibition, % at 38.7 µM; 9.2% of 290,000 active; Vero cells, Shiga toxin protein synthesis inhibition reporter; in the data active = inhibition mostly above about 28%, no sharp cut-off; inactive = mostly below about 43%; note: 0% is about no effect
LASV entry inh = Lassa virus entry inhibition; Potency, µM (top dose mostly 37.9 µM), without a hit: top-dose activity change, negative = inhibition, most hits filed as inhibitors; 1.2% of 300,000 active; Lassa virus pseudotype entry inhibition, cell reporter; calls by dose curve; tested in HEK293 cells; note: potency is the fitted concentration of half-maximal effect; % is set by controls: 0 for no effect and ±100 for the full control effect; nearly all actives have a fitted effect of over 50% in size
Starred values were filed as active, the others as inactive; ? = inconclusive; / = not tested or not shown; + = active, no number; [ ] = another dose, or the depositor's remark. A selection: hits, their analogues and other compounds. The true share with any hit is near 12%.

SMILES | CHX counter | Marburg entry inh | Shiga toxin inh | LASV entry inh
CNc1ncc(C(=O)c2ccc(Cl)cc2)s1 | 34.7* | -2.3% | 69.3* | -0.8%
C/C(CC(=O)Nc1ccccn1)=N\NC(=O)C(=O)Nc1ccccc1C | 0.7 | 12.1% | -19.7 | 8.7%
C/C(=N\NC(=O)COc1ccc(C(C)(C)C)cc1)c1cc2ccccc2o1 | 24.3* | 10µM* | 37.6* | 3.16µM*
CCC(=O)Nc1cc(-c2cn3cccnc3n2)ccc1OC | / | / | / | -0.6%[46.1 µM]
COc1ccc(NC(=O)CSc2nc3c([nH]c4ccccc43)c(=O)n2-c2ccccc2)c(OC)c1 | / | / | / | -29.1%[46.1 µM]
COc1nc(Nc2ccc3c(c2)OCO3)nc(OC)n1 | 17.1 | / | 51.0* | /
O=C(COC(=O)C1CC2CCCC(C1)C2=O)NC1CCCCC1 (configuration not stated) | / | -3.7% | / | /
COC(=O)c1ccc(COc2ccc(CNCc3ccc(Cl)cc3)cc2)cc1 | 34.1* | -7.6%[46.1 µM] | 43.1* | -3.0%[46.1 µM]
COc1ccc(-n2c(SCc3ccc([N+](=O)[O-])cc3)nnc2-c2ccccc2)cc1 | 2.6 | ? | -6.1 | ?
CCc1ccc(/C(C)=N/NC(=O)c2ccccn2)cc1 | 20.7* | / | 45.9 | /
O=C(Nc1cccnc1)c1cccc(-c2cc3ccccc3oc2=O)c1 | 12.2 | 0.6%[46.1 µM] | 22.7 | -5.4%[46.1 µM]
N#C/C(=C(/O)CSc1ccccn1)c1nc2ccccc2s1 | 25.3* | / | 47.4 | /
COc1ccccc1-n1c(-c2ccc(C)cc2)nc2ccccc2c1=O | 28.5* | ? | 47.6* | -17.8%[46.1 µM]
CC(=O)c1sc(-c2ccccc2)cc1N | 14.1 | 2.3%[46.1 µM] | 35.2 | ?
Cc1cccc(NC(=O)CC2CCC2)c1 | 20.0* | -18.9% | 12.3 | 1.0%
Cc1ccc(NC(=O)[C@@H](CC(C)C)NC(=O)[C@@H]2Cc3ccccc3CN2)cc1 | 27.9 | / | 61.4* | /
CCN1CCN(c2ncc3c(n2)CCN(Cc2sccc2C)C3)CC1 | / | / | / | -26.5%[46.1 µM]
C=Cc1ccc(Cn2c(C(=O)O)c(CNCc3ccccc3)c3ccc(OC)cc32)cc1 | / | / | / | -11.6%[46.1 µM]
COC(=O)N/N=C\C=C\c1ccc2c(c1)OCO2 | -2.2 | ? | -7.8 | -13.3%
CCn1nc(C(=O)OCC(=O)NCC(C)C)c2ccccc2c1=O | -2.2 | ? | -17.1 | -9.0%
Cc1ccc(N=Cc2c(O)n(-c3nccs3)c(=O)c3ccccc23)cc1 | 2.3 | ? | 6.6 | -16.1%
COc1ccc2c(c1OC)C(=O)N1N=C(c3ccc(Cl)cc3)CC21 (configuration not stated) | 13.0* | -3.8% | 8.2 | 12.0%
CCN(C(C)=O)c1nnc(CSc2nc3ccccc3s2)s1 | 24.8* | -28.5% | 156.9* | ?
COC(=O)C1=C(C)N(CC#C[Si](C)(C)C)C(=O)N(C(C)=O)C1c1ccccc1 (configuration not stated) | / | -5.4%[14.2 µM] | / | /
COc1ccccc1-n1cnnc1SCC(=O)Nc1cccc(S(N)(=O)=O)c1 | -7.2 | 11.3% | 3.9 | 1.6%
SMILES | CHX counter | Marburg entry inh | Shiga toxin inh | LASV entry inh
CC(C)(C)N=Cc1cc(-c2ccccc2)sc1O | 38.2* | ? | 71.1* | 0.0%
C=CCSc1nc2sc3c(c2c(=O)n1-c1ccc(C)cc1)CCN(C)C3 | 3.1 | / | -2.8 | /
O=C(Nc1nc2n(n1)C(c1ccc(F)cc1)C=C(c1ccccc1)N2)c1ccco1 (configuration not stated) | / | -18.7%[46.1 µM] | / | -11.1%[46.1 µM]
COc1ccc(-n2c(SCC(=O)Nc3ncc(Cl)cc3Cl)nc3ccccc32)cc1 | -5.8 | / | 17.3 | /
O=C(O)c1ccc(C=NN2CCCCCC2)cc1 | / | ? | / | -23.4%
O=C(NNc1nc2cc3c(cc2s1)OCCO3)c1ccccc1 | 36.1* | ? | 145.9* | -4.0%[46.1 µM]
O=C1CCCCC/C1=N/Nc1ccc(OCc2ccccc2)cc1 | 12.0* | / | 27.8 | /
CCCc1ccc(OC(=O)c2sc3ncn(Cc4cccc(F)c4)c(=O)c3c2C)cc1 | / | / | / | 25.6%[46.1 µM]
C=CCOC(=O)N[C@@H](c1cccc(OC)c1)[C@@H](C)C=CCC(=O)O | / | 6.7%[14.2 µM] | / | /
CCOC(=O)c1c(C)[nH]c(C)c1C(=O)COC(=O)/C=C/c1cccc(Cl)c1 | -3.9 | -1.9% | -5.8 | -25.2%
O=C(CCc1ccccc1)Nc1ccc2c(c1)OCO2 | 52.6* | 0.4% | 89.2* | ?
COc1cc(OC)cc(C(=O)Nc2ccc(Cn3ccnc3)cc2)c1 | 15.1* | / | 25.2 | /
N#Cc1ccccc1Sc1ccccc1C(=O)Nc1ccc2ccccc2c1 | 8.3 | / | 3.8 | /
Cc1ccc2cccc(OCC(=O)c3cc(C)n(Cc4ccco4)c3C)c2n1 | 24.9* | / | 100.6 | /
Clc1ccc(-c2cc(CN3CCCCC3)no2)cc1Cl | 34.0* | ? | 62.0* | 29.1%[46.1 µM]
c1ccc(-c2cn3c4c(sc3n2)CCCC4)cc1 | 11.5* | 1.12µM* | -1.7 | ?
COc1ccc(-c2noc(Cc3cccs3)n2)cc1 | 32.0* | ? | 82.2* | 9.2%
O=c1[nH]nc(CNc2ccc(OC(F)(F)F)cc2)c2ccccc12 | 21.5 | / | 27.9 | /
c1ccc2[nH]c(NCc3ccc4c(c3)OCO4)nc2c1 | 34.4* | ? | 62.7* | -29.1%[46.1 µM]
CCOc1ccc(N2CC(=O)N(c3ccc(OCC)cc3)CC2=O)cc1 | -2.1 | -0.1% | -19.2 | 4.1%
Cc1ccc(NC(=O)COC(=O)CCC2CCCC2)c(Br)c1 | / | ? | / | 20.6%
CC(C)NC(=O)CSc1ccccc1C(=O)N1CCN(S(=O)(=O)Cc2ccccc2)CC1 | / | 2.8% | / | 16.0%
O=C(Nc1ccc2c(c1)OCO2)c1ccc[n+]([O-])c1 | 8.4 | ? | 58.5 | 5.5%
O=c1oc(Nc2ccccc2Cl)nc2ccccc12 | 23.0* | / | 31.1 | /
Cc1ncsc1CCOC(=O)c1ccc(Cl)cc1 | 35.1* | ? | 69.1* | ?
SMILES | CHX counter | Marburg entry inh | Shiga toxin inh | LASV entry inh
Cc1csc2c(=O)sc(NC(=O)c3ccc(F)cc3)nc12 | -2.6 | 4.9%[46.1 µM] | 13.7 | 1.8%
COc1ccc(OC)c2sc(N3CCc4ccccc4C3)nc12 | 18.4 | -29.7%[46.1 µM] | 51.2 | -1.8%
Cc1cc(C)n(Cc2nc3ccccc3n2C)n1 | -1.6 | -2.8% | 11.3 | ?
O=C(COC(=O)c1ccccc1Nc1ccccc1)NCc1ccco1 | 16.2* | -9.3% | 25.8 | -27.4%
Cc1ccc2[nH]c3c(NCc4ccccc4)ncnc3c2c1 | 39.3* | / | 79.8* | /
Clc1ccc(-c2nnc(-c3ccccc3)o2)c(Cl)c1 | 51.4* | ? | 119.1 | ?
O=C(Nc1cccnc1)c1ccc(Cl)c(S(=O)(=O)N2CCCCCC2)c1 | 20.8* | ? | 54.8 | -24.8%
COc1ccc(CC(=O)N/N=C/C=C/c2ccc3c(c2)OCO3)cc1OC | 1.5 | / | 1.7 | /
Cc1[nH]c2ccccc2c1/C=N/NC(=O)c1cc(C(C)(C)C)[nH]n1 | 12.4* | -10.3% | 21.6 | ?
c1cn2cc(-c3ccc4c(c3)OCO4)nc2s1 | 45.9* | ? | 94.9* | 10.3µM*
Nc1ccc(-n2cnc3cc([N+](=O)[O-])ccc32)cc1 | 18.0* | 19.4% | 97.1* | 1.3%
CC(=O)c1cc(C(=O)c2ccccc2)sc1Nc1ccccc1 | 48.2* | 0.0% | 61.2* | 3.4%
O=C(O)c1ccc(-n2c(/C=C\c3ccc(O)cc3)nc3ccccc3c2=O)cc1 | / | / | / | -14.2%[46.1 µM]
CC(C)=CCCC(C)=CCN1C(=O)[C@@]2(CC(C)=C[C@@H](COCc3ccccc3)O2)c2ccccc21 | / | 6.4%[14.2 µM] | / | /
Cc1cc(C(=O)COC(=O)[C@H](C)NC(=O)c2ccco2)c(C)n1Cc1ccco1 | 35.5* | -5.7%[46.1 µM] | 59.2* | 3.6%
NNC(=O)c1cc2c(N3CCC(Cc4ccccc4)CC3)ncnc2s1 | -6.3 | -13.8%[46.1 µM] | -8.0 | 10µM*

Compound activity (PubChem)
